# GDH-TPI counter: counter-screen for M. tuberculosis FBA inhibitors: GDH-TPI coupled enzymes; GDH-TPI coupled enzyme counterscreen, NADH absorbance; inhibition, % at 4.8 µM; hit rate 1.2% among 360,000; in the data active = inhibition above about 30%;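 also: 0% = DMSO wells and 100% = wells lacking the enzyme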
# Anthrax LF prot: blocks Bacillus anthracis lethal factor protease; multiplex microsphere protease cleavage assay, LF; inhibition, % at 10 µM; hit rate 0.12% among 360,000; also: plate controls were buffer without enzyme for full effect and enzyme alone for no effect
# FBA Mtb inh: inhibitors of M. tuberculosis fructose-bisphosphate aldolase | purified M. tuberculosis FBA, fluorescence read-out | inhibition, % at 1 µM | hit rate 2.3% among 360,000; in the data active = inhibition above about 27%;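 also: 0% = vehicle and 100% = reference inhibitor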
# Target sequence (P9WQA3 whole entry, looked up): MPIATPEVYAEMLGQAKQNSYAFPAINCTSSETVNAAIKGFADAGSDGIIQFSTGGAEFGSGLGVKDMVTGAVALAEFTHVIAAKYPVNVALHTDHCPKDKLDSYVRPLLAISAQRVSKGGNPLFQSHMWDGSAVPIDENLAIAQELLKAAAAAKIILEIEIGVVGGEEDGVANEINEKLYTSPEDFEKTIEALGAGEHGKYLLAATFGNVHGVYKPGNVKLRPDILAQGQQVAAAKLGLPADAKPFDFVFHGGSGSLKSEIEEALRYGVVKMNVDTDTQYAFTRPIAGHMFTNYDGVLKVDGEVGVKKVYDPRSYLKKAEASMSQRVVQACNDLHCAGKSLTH
# Autofluor counter: counter-screen for toxin protease inhibitors: compound fluorescence | compound autofluorescence counterscreen, microsphere flow cytometry; hits give high values | fluorescence intensity (test concentration not listed) | hit rate 3.1% among 360,000 | AID 624483; in the data active = fluorescence intensity above about 16000; inconclusive = no clear call, values can overlap the other calls
# BoNT F protease: BoNT F light chain protease inhibition; Multiplex microsphere protease cleavage assay, flow cytometry; inhibition, % at 10 µM; hit rate 0.22% among 360,000; in the data active = inhibition above about 35%, passing the limit was not always enough; inconclusive = no clear call, values can overlap the other calls; also: plate controls were buffer without enzyme for full effect and enzyme alone for no effect
# BoNT A protease: inhibitors of Botulinum neurotoxin A light chain protease | multiplex microsphere protease substrate cleavage, flow cytometry | hit rate 0.17% among 360,000 | inhibition, % at 10 µM; also: plate controls were buffer without enzyme for full effect and enzyme alone for no effect
# * marks the source's active call; other numbers are inactive results; ? = inconclusive; . = no result shown; + = active, no number; ! = not active in a repeat. A selection: hits, their analogues and other compounds. The true share with any hit is near 6.6%. Rule as the data show it, unless noted: active = inhibition above about 30%; inconclusive = no clear call, values can overlap the other calls; inactive = below that.
SMILES,GDH-TPI counter,Anthrax LF prot,FBA Mtb inh,Autofluor counter,BoNT F protease,BoNT A protease
CCNC(=S)NNC(=O)c1cc(-c2ccc(OCC)cc2)nc2ccccc12,37*,1,11,8176,3,0
CCOC(=O)c1c(C)c(C(=O)Nc2ccc3c(c2)OCCO3)c(C)n1C,-7,1,-4,23007*,-12,?
Cc1ccc(-c2c(C#N)c(N)n(-c3ccc(Cl)cc3)c(=O)c2C#N)cc1,31*,-3,2,3545,-1,0
Cc1ccc(NC(=O)CSc2nnc(-c3ccc(S(=O)(=O)N4CCCC4)cc3)o2)cc1C,1,0,1,21954*,2,2
Nc1nc2c(Br)ccc(Br)c2cc1C(=O)NCc1cccc2ccccc12,.,-2,.,5996,13,2
COc1ccc(-c2cc(C(=O)Nc3cccnc3)no2)cc1OC,4,4,0,4923,-4,-1
Cc1cccc(N(CC(=O)NCCC2=CCCCC2)S(C)(=O)=O)c1C,-9,-2,2,11361,-2,0
COc1ccc(OC)c(Nc2cc(C)nc3ccccc23)c1,15,-2,1,5526,2,0
CSc1ccc(C(=S)N2CCN(Cc3ccccc3)CC2)cc1,14,-17,3,19865*,13,7
COc1ccc(C(=O)N(CN2CCCC2=O)c2nccs2)cc1OC,46*,-17,-3,?,-4,-1
COc1ccc(C2=NOC(C(=O)N3CCCCCC3)C2)cc1OC (stereo not drawn),0,-4,-2,11367,-7,0
CN(CCO)C(=O)CCC(=O)Nc1ccc(S(N)(=O)=O)cc1,-2,-6,2,17212*,-5,-3
CNC(=O)C1CC(=O)N/C(=N/N=C(\C)c2cccs2)S1 (stereo not drawn),37*,-1,-5,4350,0,0
CCOc1ccc(CNC(=O)C2CCN(c3nn4c(=O)cc(C)nc4s3)CC2)cc1,-14,-2,-6,5212,8,1
Cc1ccc2nc(C)cc(Nc3ccc4c(c3)OCCO4)c2c1,33*,-3,3,4005,-13,-1
COc1ccc(/C=C(\NC(=O)c2ccco2)C(=O)NCCc2nc3ccccc3[nH]2)cc1,6,1,0,6519,-13,0
Cc1ccc(C)c(-c2nnc(NC(=O)CCS(=O)(=O)c3ccc(F)cc3)o2)c1,0,2,5,?,-11,-2
O=C(CSc1nnc(CNc2ccc(F)cc2)o1)N1c2ccccc2Sc2ccccc21,-6,-3,-2,20080*,0,2
Cc1c(C(C)(C)C)c(C=S)n2ccccc12,6,-6,0,21631*,-8,?
c1ccc(Cn2c(-c3cncs3)nc3ccccc32)cc1,-5,1,1,20700*,-4,-3
COc1ccc(/C=N/NC(=O)c2ccncc2)cc1CSc1nc2ccccc2s1,31*,0,2,10272,-3,2
CC(C)(C)c1ccc(S(=O)(=O)N2CCN(C(=O)C3CCC3)CC2)cc1,6,-3,0,6177,-4,-1
O=C(c1cccs1)N(Cc1cccc(Cl)c1)C1CCS(=O)(=O)C1 (stereo not drawn),-3,0,-4,21176*,-3,?
COc1ccc(Cl)cc1C(=O)NNC(=O)c1cccs1,11,-2,4,3538,-3,0
CC(C)(C)NC(=O)CN(C(=O)CS(=O)CC(=O)Nc1ccc(F)cc1)c1cccc(F)c1 (stereo not drawn),-5,0,-1,4227,4,1
SMILES,GDH-TPI counter,Anthrax LF prot,FBA Mtb inh,Autofluor counter,BoNT F protease,BoNT A protease
COc1cc(C(=O)OCC(=O)NCCN2C(=O)CSC2=O)ccc1OCc1c(C)noc1C,-6,0,2,4478,22,1
COc1ccc2c(C(=O)CN3CCN(c4ccccc4)CC3)c[nH]c2c1,-11,-2,-1,24933*,-1,?
O=C(Cc1c(C(=O)O)[nH]c2ccccc12)Nc1ccc2c(c1)OCO2,20,-3,-1,16805*,-4,0
COc1cccc2[nH]c3c(=O)n(CCCN4CCOCC4)cnc3c12,22,-4,147*,3807,-3,-1
CC(C)CNS(=O)(=O)c1ccc(S(=O)(=O)N2CCCN(Cc3ccccc3)C2)cc1,9,0,-2,21949*,-6,-5
COCCNC(=O)CSc1nc2nc(C)cc(C)n2n1,-2,-1,-2,22346*,4,2
COC(=O)c1ccccc1NC(=O)COC(=O)CO/N=C(\C)c1ccc2c(c1)OCO2,-3,2,3,5570,-1,1
CCOc1ccc(-c2csc(C3COc4ccccc4O3)n2)cc1 (stereo not drawn),5,0,3,23266*,-3,1
CN1C[C@@H]2[C@@H]3C(=O)N(C)C(=O)[C@@H]3[C@](Cc3ccccc3)(C1=O)N2C(=O)c1ccc(F)cc1,10,-1,-1,2980,0,0
O=C(Nc1cccc(Cl)c1)C1CCCN(S(=O)(=O)c2ccc(F)cc2)C1 (stereo not drawn),-3,0,-2,20734*,-4,0
COc1ccc(C2(C)NC(=O)N(CC(=O)Nc3ccc(C)cc3Br)C2=O)cc1OC (stereo not drawn),2,1,-1,6146,6,0
Cc1ccc(SCC(=O)NC(=O)NCCC(C)C)c(C)c1,10,-2,0,3586,0,0
CC(C(=O)N(C)c1ccccc1)N1CCN(C(=O)c2ccccc2)CC1 (stereo not drawn),5,0,2,3721,-10,0
Clc1ccccc1-c1nn2c(-c3ccncc3)nnc2s1,7,0,-4,7473,9,0
CCSc1nnc(-c2ccccc2N)c(=O)[nH]1,10,-4,-3,23571*,-1,0
CC(=O)Nc1ccc(-c2nnc(SCC(=O)n3c4c(c5ccccc53)CCCC4)n2C)cc1,-5,-1,0,9744,4,-1
CC(C)Cc1nc2ccccc2n1CCc1ccccc1,-4,-2,0,2255,-3,-1
CCN(CC(=O)Nc1ccccc1OC)C(=O)CSCC(=O)Nc1cccc(C)c1,2,12,0,5061,-14,1
N#CCCN/N=C(\Cc1nc2ccccc2[nH]1)c1ccccc1,7,2,8,22721*,-2,3
CCOc1ccc(C2=Nn3cnnc3SC2)cc1,0,2,1,22944*,2,1
CCOC(=O)c1c(C)nc(C)c2c(=O)oc3ccccc3c12,-3,3,1,4318,2,1
Cc1ccc(S(=O)(=O)N2CCC(C(=O)OC(C)C(=O)NCc3ccc4c(c3)OCO4)CC2)cc1 (stereo not drawn),8,-1,0,23314*,-3,?
CCOC(=O)N1CCC(=NNC(=O)Cn2ccc(C(F)(F)F)n2)CC1,-10,-3,-11,2578,4,0
CCc1c(C)nc(SC(C(=O)O)c2ccccc2)c(C#N)c1C (stereo not drawn),0,5,5,10577,-2,1
CCCNC(=O)COc1ccc(S(=O)(=O)Nc2ccc(C)cc2)cc1,-4,-1,0,22233*,2,2
COc1cc2c(cc1OC)C(c1cc3cc(OC)c(OC)cc3[nH]c1=O)N(C(=O)C1CC1)CC2 (stereo not drawn),15,-3,11,20442*,0,1
